In PubChem BioAssay (NCATS):
Results filed as inconclusive are left out. Values without a mark were called inactive. The source made the active and inactive calls. Calls follow the shape of the dose curve; as a rule, active = well fitted cell-killing curve with a large enough effect; inconclusive = small, poorly fitted or top-dose-only effect, or effect the other way; inactive = no such curve, though single readings can be large or run the other way. Starred links: 1 amine or outer side, 2 acyl side, 3 side chain; linkers in the order of their positions; H or OH if unused. Positions of bridges follow the written chain, without caps; N, C: chain ends. Non-standard residues stand in square brackets, D forms with d. Residues, ends and D or L forms follow the SMILES beside them. Chains are numbered I, II in the order given. *: point of attachment. Actinocin(9to1) = Cc1c2oc3c(C)ccc(C(=O)[*:1])c3nc-2c(C(=O)[*:2])c(N)c1=O; NMeV = CN[CH](C(=O)O)C(C)C; Nva = CCC[C@H](N)C(=O)O; Cbz = O=C(OCc1ccccc1)*; Sar = CNCC(=O)O

test: Quantitative High-Throughput drug screen in 47 multiple myeloma cell lines against the NCATS MIPE library collection: MM1S_ATCC cell viability assay (AID 1918980); settings: MM1S myeloma viability, CellTiter-Glo ATP luminescence, 48 h; series mostly up to 45.8 µM; viability (% of control): at the top concentration; also: nearly all actives have a fitted effect of over 45% in size
From the text: PI: Beverly A. Mock Ph.D.
Laboratory of Cancer Biology and Genetics,
Center for Cancer Research, National Cancer Institute,
National Institute of Health, Bethesda, Maryland
Drug resistance and disease progression are common in multiple myeloma (MM) patients, underscoring the need for new therapeutic combinations. […] We hypothesized that effective combinations would reduce MYC expression and enhance p16 activity. […] These preclinical data identify potentially useful drug combinations for evaluation in drug-resistant MM and reveal potential mechanisms of combined drug sensitivity.
Described herein is the primary MIPE qHTS used to cherrypick compounds. Validated compounds were then further tested for potential synergistic activiy.
[1] Peat TJ, Gaikwad SM, Dubois W, Gyabaah-Kessie N, Zhang S, Gorjifard S, Phyo Z, Andres M, Hughitt VK, Simpson RM, Miller MA, Girvin AT, Taylor A, Williams D, D'Antonio N, Zhang Y, Rajagopalan A, Flietner E, Wilson K, Zhang X, Shinn P, Klumpp-Thomas C, McKnight C, Itkin Z, Chen L, Kazandijian D, Zhang J, Michalowski AM, Simmons JK, Keats J, Thomas CJ, Mock BA. Drug combinations identified by high-throughput screening promote cell cycle transition and upregulate Smad pathways in myeloma. Cancer Lett. 2023 Aug 1;568:216284. doi: 10.1016/j.canlet.2023.216284. Epub 2023 Jun 24. PMID: 37356470; PMCID: PMC10408729.
SEQUENCE No. (e.g., 1, 2, 3, etc.); […] (e.g., Cells, Incubation, Reagent, etc.); VALUE and DESCRIPTION.
1; Cells; 5 uL; white, solid bottom 1536-well Greiner assay plate.
2; Compounds; 23 nL; Kalypsis pin tool (Wako USA) equipped with a 1536-well pin head to transfer to the assay plates.
3; Incubation; 48 hours; 37C incubation.
4; Reagent;5uL; CellTiter Glo (Promega).
5; Detector; 425V; Luminescence; Viewlux PerkinElmer.
NOTES (numbers refer to Sequence numbers above)
1. The cell-based screening methods employed in this study were like those previously published. Briefly, the corresponding myeloma cell lines were screened in 1,536-well plates with 500 cells, 5-uL per well for inhibition of cell viability (assessed by measuring ATP levels with CellTiterGlo).
2. NCATS MIPE 4.0 library of approved and investigational drugs were added using the Kalypsis pin tool. Wells treated with DMSO only for 100% viability and media only for 0% viability were used as controls.
3. The assay plates were covered and incubated for 48 hours in a 37C, 5% CO2 incubator with controlled humidity.
4. After 48 hours, CellTilter-GloTM luminescent substrate mix (Promega) reagent was added to the assay plate and plates we incubated for 5 min at room temperature.
5. Signal was measured as median relative luminescence units on a ViewLux (PerkinElmer) multiplate reader.
[1] Heske CM, Davis MI, Baumgart JT, Wilson K, Gormally MV, Chen L, Zhang X, Ceribelli M, Duveau DY, Guha R, Ferrer M, Arnaldez FI, Ji J, Tran HL, Zhang Y, Mendoza A, Helman LJ, Thomas CJ. Matrix Screen Identifies Synergistic Combination of PARP Inhibitors and Nicotinamide Phosphoribosyltransferase (NAMPT) Inhibitors in Ewing Sarcoma. Clin Cancer Res. 2017 Dec 1;23(23):7301-7311. doi: 10.1158/1078-0432.CCR-17-1121. Epub 2017 Sep 12. PMID: 28899971; PMCID: PMC6636827.
Potency is read from the fitted curve at half-maximal effect.

| SMILES | Potency | viability (% of control) [%] |
| --- | --- | --- |
| COC[C@H](NC(=O)c1cnc(C)s1)C(=O)N[C@@H](COC)C(=O)N[C@@H](Cc1ccccc1)C(=O)[C@@]1(C)CO1 | 0.059 µM (active) | – |
| COc1ccc(CCC(=O)c2c(O)cc(O[C@@H]3O[C@H](CO)[C@@H](O)[C@H](O)[C@@H]3O[C@@H]3O[C@@H](C)[C@H](O)[C@@H](O)[C@@H]3O)cc2O)cc1O | 9.35 µM (active) | – |
| CC(C=CC=C(C)C=CC1=C(C)CCCC1(C)C)=CC=CC=C(C)C=CC=C(C)C=CC1=C(C)CCCC1(C)C | 5.9 µM (active) | – |
| COc1cc(C=CC(=O)CC(=O)C=Cc2ccc(O)c(OC)c2)ccc1O | 27 µM (active) | – |
| CCC(C(=O)O)C1CCC(C)C(C(C)C(O)C(C)C(=O)C(CC)C2OC3(C=CC(O)[C@@]4(CC[C@](C)(C5CC[C@@](O)(CC)C(C)O5)O4)O3)C(C)CC2C)O1 (stereo not given in full) | 2.35 µM (active) | – |
| Cc1c2oc3c(C)ccc(C(=O)NC4C(=O)NC(C(C)C)C(=O)N5CCCC5C(=O)N(C)CC(=O)N(C)C(C(C)C)C(=O)OC4C)c3nc-2c(C(=O)NC2C(=O)NC(C(C)C)C(=O)N3CCCC3C(=O)N(C)CC(=O)N(C)C(C(C)C)C(=O)OC2C)c(N)c1=O (stereo not given) (I: TVP[Sar][NMeV] / II: TVP[Sar][NMeV]; ester I:1-I:C, II:1-II:C; linker I:N-II:N via Actinocin(9to1); configuration not given here) | – | -0.246 |
| C=C1C(=O)O[C@H]2[C@@H]1CCC(C)=CCC[C@@]1(C)O[C@@H]21 | 5.9 µM (active) | – |
| C[C@H]1O[C@H](O[C@H]2[C@H](O)[C@@H](O)[C@@H](O[C@H]3[C@H](O)[C@@H](O)C(O)O[C@H]3CO)O[C@H]2CO)[C@H](O)[C@@H](O)[C@H]1N[C@H]1C=C(CO)[C@@H](O)[C@H](O)[C@@H]1O (stereo not given in full) | – | 138 |
| CC(C)Oc1ccc(C(=O)N[C@H](CNC(=O)CN(C)C)Cc2ccc(-c3cn4cccc([C@H](C)O)c4n3)cc2)cc1Cl | 6.62 µM (active) | – |
| O=C(Nc1cccc(Nc2ncc(Br)c(NCCc3cnc[nH]3)n2)c1)N1CCCC1 | 18.7 µM (active) | – |
| CCC[C@@H](C=O)NC(=O)[C@H](CC(C)C)NC(=O)[C@H](CC(C)C)NC(=O)OCc1ccccc1 (Cbz-Leu-Leu-[Nva]-aldehyde) | 0.418 µM (active) | – |
| O=C(CN1C(=O)C2(CCCC2)NC[C@H]1c1cc(F)cc(F)c1)Nc1ccc2c(c1)C[C@@]1(C2)C(=O)Nc2ncccc21 | – | 133 |
| CC(C)(C)c1nc2c3cc[nH]c(=O)c3c3cc(F)ccc3c2[nH]1 | 14.8 µM (active) | – |
| FC(F)(F)c1ccc(Nc2nc3ccc(Oc4ccnc(-c5ncc(C(F)(F)F)[nH]5)c4)cc3[nH]2)cc1 | 20.9 µM (active) | – |
| N#CNC(=NCCCCCCOc1ccc(Cl)cc1)Nc1ccncc1 | 0.0059 µM (active) | – |
| CC(C)C[C@@H](C=O)NC(=O)[C@H](CC(C)C)NC(=O)[C@H](CC(C)C)NC(=O)OCc1ccccc1 (Cbz-Leu-Leu-Leu-aldehyde) | 0.166 µM (active) | – |
| C[C@@H]1CC[C@@]2(OC1)OC1CC3C4CC=C5CC(O)CCC5(C)C4CCC3(C)C1[C@@H]2C (stereo not given in full) | – | 128 |
| Cc1cnn(C)c1C(=O)Nc1cc(Nc2ccc3c(C=Cc4ccccn4)n[nH]c3c2)ccc1F | 20.9 µM (active) | – |
| CC(=O)O[C@]1(C(C)=O)CC[C@H]2[C@@H]3C=C(C)C4=CC(=O)CC[C@]4(C)[C@@H]3CC[C@@]21C | 2.35 µM (active) | – |
| CCN(CC)Cc1ccc2cc(COC(=O)Nc3ccc(C(=O)NO)cc3)ccc2c1 | 0.59 µM (active) | – |

| SMILES | Potency | viability (% of control) [%] |
| --- | --- | --- |
| Cc1noc(-c2ccc(CSCCC(=O)O)cc2)c1NC(=O)OC(C)c1ccccc1Cl (stereo not given) | – | 131 |
| C=CC(=O)Nc1cccc(Nc2nc(NC3CCC(N(C)C)CC3)nc3c2ncn3C(C)C)c1 (stereo not given) | 0.0418 µM (active) | – |
| N#Cc1c(NC(=O)c2cccc3ccccc23)sc2c1CCCC2 | 1.05 µM (active) | – |
| O=C(O)C[C@H](O)C[C@H](O)C=Cc1c(C2CC2)nc2ccccc2c1-c1ccc(F)cc1 | 5.26 µM (active) | – |
| CON=C(C(=O)N[C@@H]1C(=O)N2C(C(=O)O)=C(Cn3ccc(=N)n3CCO)CS[C@H]12)c1csc(N)n1 | – | 116 |
| CCc1nc(-c2cccc(C)c2)c(-c2ccnc(NC(=O)c3ccccc3)c2)s1 | 20.9 µM (active) | – |
| Cc1cnc(Nc2ccc(CN3CCOCC3)cc2)nc1Nc1cccc(S(=O)(=O)NC(C)(C)C)c1 | 5.9 µM (active) | – |
| C[C@H]1C[C@H]2[C@@H]3CCC4=CC(=O)C=C[C@]4(C)[C@@H]3C(=O)C[C@]2(C)[C@@]1(O)C(=O)CO | – | 134 |
| C[C@]12CC[C@@H]3c4ccc(O)cc4CC[C@H]3[C@H]1CC[C@H]2O | 8.33 µM (active) | – |
| C[C@H](NCc1ccc(OCc2cccc(F)c2)cc1)C(N)=O | 9.35 µM (active) | – |
| CC(C(C)N1CC(=O)NC(=O)C1)N1CC(=O)NC(=O)C1 (stereo not given) | – | 118 |
| CC(C)(N)c1ccc(-c2nc3ccccc3nc2-c2ccccc2)cc1 | 18.7 µM (active) | – |
| NC(=O)c1ncn([C@@H]2O[C@H](CO)[C@@H](O)[C@@H]2O)c1O | – | 141 |
| Cn1cnc(=N)c2[nH]cnc21 | 0.0935 µM (active) | – |
| C[C@H]1[C@@H](OC(=O)CCC(=O)O)O[C@@H]2O[C@@]3(C)CC[C@@H]4[C@H](C)CC[C@@H]1[C@@]24OO3 | 18.7 µM (active) | – |
| O=C(O)CCCCCC(=O)NN=C1CCCC1 | – | 128 |
| C[C@]12CCC(=O)C=C1[C@@H]1CC1[C@H]1[C@H]3[C@@H]4C[C@H]4[C@@]4(CCC(=O)O4)[C@@]3(C)CC[C@H]12 (stereo not given in full) | – | 101 |
| Cn1cc(-c2cnn3c(N)c(Br)c([C@H]4CCCNC4)nc23)cn1 | 0.332 µM (active) | – |
| C[C@H](NCc1ccc2c(c1)nc(NC(=O)c1ccc(-c3cn[nH]c3)s1)n2CCc1ccccc1)C(C)(C)C | 1.66 µM (active) | – |
| O=C(C[C@@H]1CC=CCCC(=O)O[C@H](c2ccccc2)CNC1=O)NCc1ccc(Cl)cc1 | 16.6 µM (active) | – |
